Data taken from ChEMBL document CHEMBL3988442, “University of Dundee, Small-Polar-MMV Screening Library” (2021).
The whole screen tested about 48,000 compounds, of which about 13,000 (27%) showed an effect of 50% or more. The list shows a part of the results.

System: Wolbachia pipientis
Experiment: Anti-Wolbachia Cell-Based Screen
Format: functional
Set-up: scale not given: in the data most compounds retested in dose-response had high values
Settings: 5 µM

Structure (SMILES) | Percent Effect
Cc1cc(NC(=O)NCc2cccnc2OC(C)C)n(C)n1 | 8.95%
COCC1CN(C(=O)c2cccn2C)Cc2c1cnn2CC1CC1.O=C(O)C(F)(F)F (stereo not given) | 4.422%
COCCN1CCC(CNC(=O)C2(c3ccc(Br)cc3)CCCC2)C1 (stereo not given) | 150.6%
Cc1noc(C)c1CCC(=O)N1CCOCC1CC(=O)N1CCCC1 (stereo not given) | 72.16%
CN(C)c1cc2c(nn1)CCN(C(=O)Cc1ccc3c(c1)CCO3)C2 | -10.79%
COCCN1CCC(CNC(=O)C2(c3cccc(Cl)c3)CC2)C1 (stereo not given) | 119%
Cc1cc(C(=O)N2C[C@@H]3COC[C@]3(c3nnc(C(C)C)o3)C2)on1 | 3.18%
COc1ccc(N2Cc3n[nH]c(=O)n3C2=O)cc1 | -0.5114%
CC(C)Oc1ccc(C(=O)Nc2nncs2)cn1 | -3.461%
O=C(c1ccnnc1)N1C[C@@H](OCC2CCCC2)[C@H]2OCCC[C@H]21 | -2.599%
Cc1cccc(CN2Cc3[nH]nc(COCc4nccs4)c3C2)n1.O=C(O)C(F)(F)F | -5.307%
Cc1c(C)c(C)c2[nH]c(-c3cn(C4CCNCC4)nn3)nc2c1C | 5.399%
COc1ccc(OC)c(C(=O)Nc2cccnc2-n2cncn2)c1 | 13.43%
O=C1CCC2(CCNCC2)CN1CCCOc1cccnc1 | -10.24%
O=C1NCCO[C@H]2CN(C(=O)c3cccs3)CC[C@@H]12 | -55.85%
COCc1ccc(CNc2cncc(-n3cccn3)n2)cc1 | 105.5%
CSc1ncccc1C(=O)N(C)C(C)Cc1ccccn1 (stereo not given) | 1.339%
C[C@H]1C[C@H]2CN(C(=O)C3=CCCC3)CC[C@H]2O1 | -4.42%
O=C(C1CCCCC1)N1CCN(Cc2nc(-c3ccco3)no2)CC1 | 98.36%
N#Cc1ccccc1CN1C[C@@H]2CC[C@H](C1)N(Cc1cscn1)C2=O | -11.1%

Structure (SMILES) | Percent Effect
CS(=O)(=O)NCc1cc(-c2cc(F)cc(F)c2)nc(N2CC[C@H](O)C2)n1 | 97.73%
Cn1ccnc1CN1CCCN(C(=O)c2ccc3c(c2)COC3)CC1 | -4.984%
OC(CNc1ncnc2c1CCNCC2)C(F)(F)F (stereo not given) | -1.789%
O=C(c1ccccc1)N1CCCC(Nc2ccc(F)cc2)C1 (stereo not given) | -11.95%
CC(C)CN(Cc1ccccn1)Cc1ccccc1OCC(=O)O | 7.517%
CCC(O)C1CCN(C(=O)Nc2nc(-c3ccccc3)ns2)CC1 (stereo not given) | -13.79%
CNS(=O)(=O)c1cccc(C(C)NCc2cccc(C)c2C)c1 (stereo not given) | 8.764%
O=S(=O)(CCN1CCOC(Cn2cncn2)C1)c1ccccc1 (stereo not given) | -0.6358%
CCc1ccccc1OC1CN(C(=O)CN(C)Cc2cccnc2)C1 | -4.322%
COc1ccccc1OC1CN(Cc2ccc(C(=O)O)cc2)C1 | -24.62%
COc1ccccc1OCCNS(=O)(=O)N1CCOCC1 | 86%
Cc1cnc(N2C[C@H]3C[C@H](C(=O)N4CCN(C)CC4)N(C)[C@H]3C2)nc1.O=C(O)C(F)(F)F.O=C(O)C(F)(F)F.O=C(O)C(F)(F)F | 1.417%
CCn1nnc(NCc2cc(Br)cc(Br)c2OC)n1 | 107.9%
O=C(C1CCOC1)N1CCc2ncnc(-c3cccnc3)c2CC1 (stereo not given) | 8.249%
CN(Cc1nc(N)c2ccccc2n1)C1CCCN(c2cccnn2)C1 (stereo not given) | 10.49%
COCC(=O)N1CCc2nc(-c3cnccn3)nc(O)c2C1 | 104.8%
CN(Cc1ccsc1)C(=O)CN1CCCC(Cn2cncn2)C1 (stereo not given) | 109.8%
CCNC(=O)NC(=O)CNC(C)(C)c1ccc2c(c1)OCO2 | 117.5%
CCc1ccc(CN2CCC3(CCCN(C(=O)N(C)C)C3)C2)o1 (stereo not given) | 2.362%
Cn1cc(Br)c(=O)c(NS(=O)(=O)c2cc(F)ccc2Cl)c1 | -8.345%

Structure (SMILES) | Percent Effect
Cc1cc(C)n(CC(C)CNC(=O)CCc2ccco2)n1 (stereo not given) | 10.87%
Cc1ncsc1CN1CC(C)(C2CC2)CC1=O (stereo not given) | -4.839%
Cc1nc(CCCNC(=O)C2CC(=O)N(C3CC3)C2)sc1C (stereo not given) | 0.5008%
O=C(O)CSc1nnc(-c2cn[nH]c2)n1-c1ccccc1C(F)(F)F | -22.33%
CCN1CCN2CCCN(S(=O)(=O)c3ccc(C)cc3C)C2C1=O (stereo not given) | 0.9872%
CN(C)CC1(O)CCCN(c2nc(-c3ccccc3)no2)CC1 (stereo not given) | -0.08727%
CN1CCCC[C@@H]2[C@H]1[C@@H](c1ccccc1)CCN2C(=O)c1ccncc1 | 88.59%
Cn1cccc1C(=O)N1CC2(CCN(C(=O)c3cccnc3)C2)C1.O=C(O)C(F)(F)F | 98.8%
NC1CCCN(Cc2cccc(C(F)(F)F)c2)C1=O (stereo not given) | 110.9%
N#Cc1ccc(N2CCCC3(CCC(=O)N3CC3CC3)CC2)nc1.O=C(O)C(F)(F)F (stereo not given) | 105.4%
CCC1COCCN1C(=O)CNC(=O)c1ccoc1C (stereo not given) | -13.26%
CCOCCN1CCN(CC(=O)NC2(C#N)CCCC2)CC1C (stereo not given) | 0.8038%
COc1ncccc1-c1nc(-c2ccccn2)nn1C1CCN(C)CC1 | -6.109%
CN(CCN1CCN(c2ccccc2)CC1)C(=O)Nc1ccncc1 | -6.47%
CCC(=O)N1CCN(c2cc(-n3cnc(C)c3C)nc(C)n2)CC1 | -0.8212%
Cc1c(CN2CCCC(C(=O)CCc3ccccc3)C2)cc(C#N)n1C (stereo not given) | 16.56%
COCCN(Cc1nc2c(cnn2C)c(=O)[nH]1)C(C)c1ccccc1 (stereo not given) | 98.63%
c1ccc(C2CCCCN2Cc2nc(-c3cnccn3)no2)nc1 (stereo not given) | 12.62%
CN(Cc1cn[nH]c1-c1ccc(F)cc1)C(=O)CCC1CC1 | -8.61%
COC(=O)c1ccc(CNCc2ccn(C)n2)cc1 | 138.6%
